Laboratory results taken from PubChem BioAssay (EPA / NIEHS).
Where “and” joins values, the source holds several entries; their conditions need not be identical. Identical values can stand only once. Results filed as inconclusive are left out. Calls of active or inactive are those of the source. The calls were made as follows: active = hit-call score of the fitted dose curve at least 0.9, where 1 is the maximum; inconclusive = response in the unintended direction; inactive = score below 0.9.

Test system: not listed separately
Experiment: ACEA_AR_antagonist_AUC_viability: ACEA Biosciences xCELLigence Real-Time Cell Analysis on Androgen Receptor Antagonism for Viability (AID 2283776);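 also: 22Rv1 human prostate cancer cells growing on impedance electrode plates; area under impedance growth curve at 80 h after dosing as viability; hits lower the growth signal relative to DMSO meaning cytotoxicity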
How it was run: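 22Rv1 prostate cells, continuous dosing up to 100 uM final (0.5% DMSO max), duplicate plates. Growth measured by impedance; AUC at 80 h, loss of signal vs DMSO.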
For `CC(C)c1cccc(C(C)C)c1O`, the outcome was “inactive”. With `CCOC(=O)Nc1cccc(OC(=O)Nc2ccccc2)c1` the outcome was “inactive”. With `CC1(C)Cc2cccc(O)c2O1` the outcome was “inactive”. In the case of `Oc1cccc2cccnc12`, the AC50 is reported as 18.6 µM (active) and 9.5 µM (active). For `CCC(=O)C(CC(C)N(C)C)(c1ccccc1)c1ccccc1` (stereo not drawn), the AC50 was 32.9 µM (active). For `Cc1ccccc1N`, the outcome was “inactive”. For `O=C(Nc1ccc2[nH]ccc2c1)c1cc2cc(F)ccc2n1Cc1cccc(F)c1`, the AC50 was 10 µM (active). In the case of `O=C(Cc1ccccc1)c1ccccc1`, the outcome is reported as “inactive”. In the case of `CC(C)(c1ccc(OCC2CO2)cc1)c1ccc(OCC2CO2)cc1` (stereo not drawn), the outcome is reported as “inactive”. In the case of `O=C1C(Cl)=C(Cl)C(=O)c2ccccc21`, the outcome is reported as “inactive”. For `CC12CC1(C)C(=O)N(c1cc(Cl)cc(Cl)c1)C2=O` (stereo not drawn), the AC50 was 81 µM (active). With `CN(C)N=O` the outcome was “inactive”. In the case of `CC(C)(C)CC(C)(C)c1ccc(O)cc1`, the AC50 is reported as 8.78 µM (active). In the case of `O=C1C2(Cl)C3(Cl)C4(Cl)C(Cl)(Cl)C5(Cl)C3(Cl)C1(Cl)C5(Cl)C24Cl` (stereo not drawn), the AC50 is reported as 7.14 µM (active). With `[O-][Cl+2]([O-])O` the outcome was “inactive”. With `c1cc[c]([Hg][c]2ccccc2)cc1` the AC50 was 16.6 µM (active). For `CCCCCCCCc1ccc(O)cc1`, the AC50 was 28.9 µM (active). For `Oc1ccc(-c2ccccc2)cc1`, the AC50 was 1.1 µM (active). In the case of `Cl/C=C\C[N+]12CN3CN(CN(C3)C1)C2`, the outcome is reported as “inactive”. For `CCC(C)(C)c1ccc(O)c(C(C)(C)CC)c1`, the AC50 was 47.9 µM (active). With `Cc1ccc(N)cc1Cl` the outcome was “inactive”. In the case of `CCC1(c2ccc(N)cc2)CCC(=O)NC1=O` (stereo not drawn), the outcome is reported as “inactive”. With `CC1(C)CCC(Cc2ccc(Cl)cc2)C1(O)Cn1cncn1` (stereo not drawn) the outcome was “inactive”. For `C[C@H]1CCCC(=O)CCC/C=C/c2cc(O)cc(O)c2C(=O)O1`, the AC50 was 31.3 µM (active) and 9.08 µM (active). In the case of `CCOP(=S)(OCC)Oc1nc(Cl)c(Cl)cc1Cl`, the AC50 is reported as 63.3 µM (active). With `CC(C)(C)c1cc(O)ccc1O` the AC50 was 86.2 µM (active). In the case of `CC(=O)C=C(C)C`, the outcome is reported as “inactive”.

Test system: frog Estrogen Receptor (ESR1), gene 398734
Experiment: ATG_frER1_XSP1: Attagene TRANS-FACTORIAL Multi-Species (XSP1) HepG2 Assay for frog Estrogen Receptor (ESR1) (AID 2283777)
How it was run: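 After transient transfection and 24 h compound treatment, total RNA from HepG2 cells was reverse-transcribed, amplified, FAM-labeled and resolved by capillary electrophoresis. Signal increases were fitted against DMSO controls.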
With `CC12CC1(C)C(=O)N(c1cc(Cl)cc(Cl)c1)C2=O` (stereo not drawn) the outcome was “inactive”. In the case of `CC(C)(C)CC(C)(C)c1ccc(O)cc1`, the AC50 is reported as 1.86 µM (active). With `O=C1C2(Cl)C3(Cl)C4(Cl)C(Cl)(Cl)C5(Cl)C3(Cl)C1(Cl)C5(Cl)C24Cl` (stereo not drawn) the AC50 was 0.271 µM (active). With `C[C@]12CCC(=O)C[C@@H]1CC[C@@H]1[C@@H]2CC[C@]2(C)[C@@H](O)CC[C@@H]12` the outcome was “inactive”. For `CC1(C)CCC(Cc2ccc(Cl)cc2)C1(O)Cn1cncn1` (stereo not drawn), the outcome was “inactive”. For `CC(C)(C)c1cc(O)ccc1O`, the outcome was “inactive”.

Test system: zebrafish Estrogen Receptor (ESR2A), gene 317734
Experiment: ATG_zfER2a_XSP1: Attagene TRANS-FACTORIAL Multi-Species (XSP1) HepG2 Assay for zebrafish Estrogen Receptor (ESR2A) (AID 2283778)
Description: ATG_XSP1_multi-species_TRANS is a cell-based, multiplexed assay created by modifying the existing Attagene TRANS-FACTORIAL system to include a panel of nuclear receptors from some or all the following species: human (Homo sapiens), mouse (Mus musculus), frog (Xenopus laevis), zebrafish (Danio rerio), chicken (Gallus gallus), and turtle (Chrysemys picta). The […] format uses HepG2, a human liver cell line, with measurements taken at 24 hours after chemical dosing in a 24-well plate. Xsp1 included 3 nM 6-alpha-fluorotestosterone to partially stimulate the androgen receptor.ATG_zfER2a_XSP1 is one of 29 assay components measured or calculated from the ATG_XSP1_multi-species_TRANS assay. It is designed to make measurements of mRNA induction, a form of inducible reporter, as detected with fluorescence intensity signals by Reverse transcription polymerase chain reaction (RT-PCR) and Capillary electrophoresis technology.The assay endpoint ATG_zfER2a_XSP1 was analyzed in the positive analysis fitting direction relative to DMSO as the negative control and baseline of activity. Using a type of inducible reporter, measures of mRNA for gain-of-signal activity can be used to understand the reporter gene at the transcription factor-level as they relate to the gene ER. Furthermore, this assay endpoint can be referred to as a primary readout, because this assay has produced multiple assay endpoints where this one serves a reporter gene function. To generalize the intended target to other relatable targets, this assay endpoint is annotated to the nuclear receptor intended target family, where the subfamily is steroidal.
Human liver HepG2 cells are transiently transfected with multiple reporter transcription units (MRTUs) in 6-well plates using FuGene 6 reagent (Roche; 3 ml FuGene/1 mg DNA). The MRTU constructs are regulated by a cis-regulating element (promoter). […] A major difference between the CIS and TRANS system is that in CIS activities of endogenous TFs are measured, whereas the TRANS assay evaluates changes in activities of exogenous, chimeric NR-Gal4 proteins. […] At the end of 24 hour incubation, total RNA was isolated using TriZol reagent (Invitrogen). The isolated RNA is then reverse-transcribed using oligo(dT) primer and Mo-MLV reverse transcriptase (Invitrogen) with DNAse I (Ambion) treatment for 30 min. The one-tenth of the produced cDNA was amplified by PCR using Taq DNA polymerase (Invitrogen) and two reporter sequence-specific primers. The PCR products were fluorescently labeled by primer extension with 6-arboxyfluorescein (6-FAM) 5'-labeled reporter sequence-specific primer (2 min at 95 C, 20 s at 68 C and 10 min at 72 C) and these products were digested with 5U of HpaI (New England Biolabs) for 2h at 37 C. The fragments were purified using Qiaquick PCR columns (Qiagen), analyzed on an ABI 3130xL genetic analyzer (Applied Biosystems) with peak positions identified by using a set of X-rhodamine (ROX)-labeled MapMarker1000 molecular weight standards (BioVentures). The raw capillary electrophoresis data was processed using Attagraph software (Attagene).
With `CC12CC1(C)C(=O)N(c1cc(Cl)cc(Cl)c1)C2=O` (stereo not drawn) the outcome was “inactive”. In the case of `CC(C)(C)CC(C)(C)c1ccc(O)cc1`, the outcome is reported as “inactive”. In the case of `C[C@]12CCC(=O)C[C@@H]1CC[C@@H]1[C@@H]2CC[C@]2(C)[C@@H](O)CC[C@@H]12`, the AC50 is reported as 0.851 µM (active). With `CC1(C)CCC(Cc2ccc(Cl)cc2)C1(O)Cn1cncn1` (stereo not drawn) the outcome was “inactive”. With `CC(C)(C)c1cc(O)ccc1O` the outcome was “inactive”.
